Screening data: PubChem, National Center for Advancing Translational Sciences (NCATS)
TDP1 cell noCPT: qHTS for Inhibitors of human tyrosyl-DNA phosphodiesterase 1 (TDP1): qHTS in cells in absence of CPT | DT40 Tdp1-/- hTDP1 cells, no CPT, ATP luminescence, 48 h | Potency, µM (series often up to 46.2 µM), inactives show at the top dose activity change, negative = growth inhibition, hits mostly inhibitors | actives 15% (n = 420,000) | AID 686978, 2013; also: potency is read from the fitted curve at half-maximal effect; nearly all actives have a fitted effect of over 55% in size
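Stably hTDP1-transfected Tdp1-null chicken DT40 cells were treated with library compounds minus camptothecin and grown for at least 48 hr at 37 °C, after which cellular ATP was quantified by luminescence.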
LDHA block: LDHA (human) enzyme inhibition; P00338; purified LDHA, NADH/diaphorase-resazurin fluorescence; stronger effect = lower value; activity change, % (values are at about 110 or 230 µM); actives 0.15% (n = 480,000); AID 1347041; in the data active = activity change below about -30%; inconclusive = mostly about -25% to -30%;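 also: plate controls were DMSO wells for no effect and wells without enzyme for full effect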
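LDH5 2 nM; NADH 0.06 mM, pyruvate 0.2 mM; 200 mM Tris pH 7.4, EDTA, Tween-20; 5 min RT. Detection: diaphorase 0.133 mg/mL + resazurin 37 µM, fluorescence ex540/em590 at 0 and 20 min; normalized to enzyme-free and DMSO wells.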
Gal4-VP16 FLuc: inhibits Gal4-VP16 luciferase reporter, ROR gamma counter-screen. Drosophila S2 Gal4-VP16 UAS-luciferase, luminescence, 20 h. Potency, µM (series often up to 53.6 µM), without a hit: top-dose activity, negative = inhibition, usual class: inhibitors. actives 3.5% (n = 310,000). AID 2546;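 also: Gal4-VP16 expression switched on by copper sulfate through the metallothionein promoter; potency is read from the fitted curve at half-maximal effect; nearly all actives have a fitted effect of over 50% in size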
RORg inh: ROR gamma (mouse) transcription inhibition; Potency, µM (series often up to 53.6 µM), without a hit: top-dose activity change, negative = inhibition, actives largely listed as inhibitors; actives 5.4% (n = 310,000); Drosophila S2 Gal4-RORgamma UAS-luciferase reporter, 20 h; P51450; also: potency is read from the fitted curve at half-maximal effect; nearly all actives have a fitted effect of over 60% in size
Target sequence (P51450 whole entry, looked up, the tested form may be a part): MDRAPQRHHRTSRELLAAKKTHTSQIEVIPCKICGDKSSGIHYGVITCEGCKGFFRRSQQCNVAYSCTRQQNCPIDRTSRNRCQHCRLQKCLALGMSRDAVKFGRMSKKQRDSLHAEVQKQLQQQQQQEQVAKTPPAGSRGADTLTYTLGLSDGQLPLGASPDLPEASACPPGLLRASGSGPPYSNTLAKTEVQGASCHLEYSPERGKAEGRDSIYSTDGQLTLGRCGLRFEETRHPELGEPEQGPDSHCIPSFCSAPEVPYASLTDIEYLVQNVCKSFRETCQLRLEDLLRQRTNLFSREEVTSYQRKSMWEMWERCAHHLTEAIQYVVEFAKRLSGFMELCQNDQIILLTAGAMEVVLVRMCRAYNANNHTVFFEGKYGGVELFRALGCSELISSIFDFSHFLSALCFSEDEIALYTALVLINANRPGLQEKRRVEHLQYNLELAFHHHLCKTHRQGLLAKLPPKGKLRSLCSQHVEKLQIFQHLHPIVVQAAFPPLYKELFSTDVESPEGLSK
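Luminescence from a UAS-regulated Photinus luciferase reporter in stably transfected Drosophila Schneider cells is measured; decreased signal marks ROR gamma inhibition. Fusion expression is induced by 700 uM copper sulfate for 20 hr.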
TDP1 cell CPT: growth inhibition of DT40 Tdp1-/-;hTDP1 cells with camptothecin (screen for TDP1 inhibitors) | chicken DT40 Tdp1-/-;hTDP1 cells + 20 nM CPT, ATP luminescence, 48 h | actives 12% (n = 420,000) | Potency, µM (top dose mostly 46.2 µM), for the others: at the highest dose activity change, negative = growth inhibition, actives largely listed as inhibitors; also: potency is read from the fitted curve at half-maximal effect; nearly all actives have a fitted effect of over 55% in size
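Chicken DT40 Tdp1-/- cells complemented with human TDP1, 400 cells/well, exposed to compounds plus 20 nM camptothecin for at least 48 h at 37 C; viability read as ATP content by CellTiter-Glo luminescence.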
IL1B secr inh: inhibitors of inflammasome signaling (IL-1 beta secretion); actives 4.7% (n = 360,000); activity change, % at 57.5 µM; THP-1 LPS/ATP IL-1B secretion, AlphaLISA, 16 h; stronger effect = lower value; in the data active = activity change below about -50%; inconclusive = mostly about -30% to -49%
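THP-1 cells pretreated 1 hr with compounds (up to 57.5 uM final), then stimulated with LPS (250 ng/mL final) plus ATP (1.25 mM final); secreted IL-1B measured by AlphaLISA after 16 hr, decreased signal indicating inhibition.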
Active calls of the source: *; ! = repeats disagree; [ ] = dose if it differs, or a comment. Hits are enriched below; roughly 18% of the tested compounds scored in any of these assays. Unless noted, calls follow the shape of the dose curve; as a rule, active = well fitted curve in the direction sought with a large enough effect; inconclusive = small, poorly fitted or top-dose-only effect, or another doubt; inactive = no such curve, though single readings can be large; an effect the other way counts as inactive or inconclusive. Unless noted, % is scaled to controls: 0 for no effect and ±100 for the full control effect.

Results for CCn1c(SCc2cccc(OC)c2)nc2ccccc2c1=O ?
TDP1 cell noCPT: 21µM*; LDHA block: -2; Gal4-VP16 FLuc: 10%; RORg inh: -34%; TDP1 cell CPT: 10µM*; IL1B secr inh: 25

How did N#CC(Cc1cccnc1)C(=O)Nc1cc(Cl)ccc1Cl (stereo unspecified) do in these assays?
LDHA block: -8

Results for CCOC(=O)C1=C(O)c2ccccc2C(=O)/C1=C\c1ccc(CC)cc1 ?
TDP1 cell noCPT: 21µM*; LDHA block: 91; Gal4-VP16 FLuc: -1%[0.365 µM]; RORg inh: 4.5µM*; TDP1 cell CPT: 21µM*; IL1B secr inh: inconclusive

Results for FC(F)(F)c1ccccc1C(c1ccccc1)N1CCNCC1 (stereo unspecified) ?
LDHA block: -3

What do the screens show for `C=CCN(C(=O)C1=NN(C2CCS(=O)(=O)C2)C(=O)CC1)c1nc(-c2ccc([N+](=O)[O-])cc2)cs1` (stereo unspecified)?
TDP1 cell noCPT: 18µM*; LDHA block: -7; Gal4-VP16 FLuc: 25%; RORg inh: 9%; TDP1 cell CPT: -2%; IL1B secr inh: -55*

Results for O=C1OC(c2cccc([N+](=O)[O-])c2)C2(CCCC2)C(=O)C12CCCCC2 (stereo unspecified) ?
TDP1 cell noCPT: inconclusive; LDHA block: 3; Gal4-VP16 FLuc: -17%; RORg inh: inconclusive; TDP1 cell CPT: 23µM*; IL1B secr inh: -9

How did COc1ccc(C2(C)N(O)C(C)C(c3ccccc3)=[N+]2[O-])cc1 (stereo unspecified) do in these assays?
LDHA block: 7

What do the screens show for `CSc1ccccc1C(=O)NCCS(=O)(=O)N1CCN(c2ccc(F)cc2)CC1`?
TDP1 cell noCPT: inconclusive; LDHA block: 0; TDP1 cell CPT: inconclusive; IL1B secr inh: -4

Results for Cn1cnc2c1c(=O)n(CC(=O)NCc1ccccc1Cl)c(=O)n2C ?
LDHA block: -13

How did Cc1ccc(C(=O)Nc2ccccc2C(=O)O)cc1S(=O)(=O)Nc1ccccc1 do in these assays?
TDP1 cell noCPT: 23µM*; LDHA block: -1; Gal4-VP16 FLuc: 15%; RORg inh: -30%; TDP1 cell CPT: -29%; IL1B secr inh: 10

Results for O=C(Nc1cccc(Cl)c1)c1nc2ccccc2nc1N1CCOCC1 ?
LDHA block: 4

What do the screens show for `c1ccc(-c2noc(-c3ccncc3)n2)nc1`?
TDP1 cell noCPT: inconclusive; LDHA block: -2; Gal4-VP16 FLuc: inconclusive; RORg inh: inconclusive; TDP1 cell CPT: inconclusive; IL1B secr inh: -5

How did O=c1c2ccccc2nnn1CSc1nnnn1-c1ccc(O)cc1 do in these assays?
TDP1 cell noCPT: inconclusive; LDHA block: 5; Gal4-VP16 FLuc: -8%; RORg inh: 38%; TDP1 cell CPT: -13%; IL1B secr inh: 10

How did O=[N+]([O-])c1cccc(-c2ccc(SCc3ccccn3)nn2)c1 do in these assays?
TDP1 cell noCPT: 26µM*; LDHA block: -2; Gal4-VP16 FLuc: inconclusive; RORg inh: inconclusive; TDP1 cell CPT: inconclusive; IL1B secr inh: inconclusive

Results for COc1ccc(/C=C/C(=O)OCC(=O)c2ccc3c(c2)NC(=O)CO3)c(OC)c1 ?
TDP1 cell noCPT: 4%; LDHA block: -1; Gal4-VP16 FLuc: -6%; RORg inh: 25%; TDP1 cell CPT: -8%; IL1B secr inh: -52*

Results for Cc1ccc(-c2nc3ccccc3[nH]2)cc1NC(=O)COc1cccc(C)c1C ?
LDHA block: -8

Results for Cc1ccc(S(=O)(=O)NC2CC2)cc1C(=O)N1CCN(c2ccccc2O)CC1 ?
LDHA block: 10

How did CCOc1ccc(S(=O)(=O)Nc2ccc(C)cc2)cc1-c1nc2c(C(C)(C)C)nn(C)c2c(=O)[nH]1 do in these assays?
LDHA block: 0

What do the screens show for `Cc1cc(C)c2nc(N(CCCN(C)C)C(=O)c3ccc4c(c3)OCCO4)sc2c1`?
TDP1 cell noCPT: 16µM*; LDHA block: 0; TDP1 cell CPT: 13µM*; IL1B secr inh: -79*

What do the screens show for `Cc1cc(C)cc(NC(=O)COC(=O)c2nn(C)c(=O)c3ccccc23)c1`?
LDHA block: 12

How did CS(=O)(=O)Nc1ccc(C2=NN(C(=O)C3CCCCC3)C(c3cccs3)C2)cc1 (stereo unspecified) do in these assays?
TDP1 cell noCPT: 23µM*; LDHA block: 0; Gal4-VP16 FLuc: -6%; RORg inh: inconclusive; TDP1 cell CPT: inconclusive; IL1B secr inh: -59*

What do the screens show for `Cc1ccccc1C1c2[nH]c3ccccc3c2C[C@H]2C(=O)N(C3CCN(Cc4ccccc4)CC3)CC(=O)N12` (stereo partly specified)?
Gal4-VP16 FLuc: -8%; RORg inh: 1%

What do the screens show for `COc1cc(/C=C/C(=O)OCC(=O)NCc2ccco2)ccc1OC(F)F`?
TDP1 cell noCPT: 3%; LDHA block: -5; Gal4-VP16 FLuc: 4µM*; RORg inh: 2.5µM*; TDP1 cell CPT: 5%; IL1B secr inh: 0

Results for CC(=O)N1c2ccc(S(=O)(=O)NCc3ccc(Cl)cc3)cc2CC1C (stereo unspecified) ?
TDP1 cell noCPT: 23µM*; LDHA block: -2; TDP1 cell CPT: inconclusive

How did COc1ccc(OC)c(NC(=O)c2ccc(-c3nc(COc4ccccc4)c(C)o3)cc2)c1 do in these assays?
TDP1 cell noCPT: 13µM*; LDHA block: 2; TDP1 cell CPT: inconclusive

How did CCC1(CC)C(=O)C(C)(C)C(=O)OC1c1cccs1 (stereo unspecified) do in these assays?
TDP1 cell noCPT: 21µM*; LDHA block: -4; Gal4-VP16 FLuc: 0%; RORg inh: -15%; TDP1 cell CPT: inconclusive; IL1B secr inh: 18

How did O=C(COc1cccc2c1CCN(Cc1ccccc1F)C2=O)N1CCOCC1 do in these assays?
Gal4-VP16 FLuc: -6%; RORg inh: 3%

What do the screens show for `O=S1(=O)N=C(N2CCCC2)c2ccccc21`?
TDP1 cell noCPT: -17%; LDHA block: -1; Gal4-VP16 FLuc: -4%; RORg inh: -3%; TDP1 cell CPT: -1%; IL1B secr inh: 2
